Measured values: PubChem BioAssay (NCI)
Compounds without any hit were thinned out: in the full panel of roughly 83,000, 20% have a hit.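 Cells were grown in 96-well plates and exposed to the test compound at a single concentration for 48 hours; results are reported as percent growth, with values below 10 considered active.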 Calls of active or inactive are those of the source.

System: MDA-MB-468 breast
Experiment: NCI-60 one-dose screen, 48 h (100 = growth as untreated, 0 = no growth, -100 = all killed)
Conditions: 10 µM unless noted

Structure (SMILES)	growth
CC(C)(C)OC(=O)N1CCCN(CCNc2nccc(-c3c(-c4cccc(O)c4)nc4sccn34)n2)S1(=O)=O	97.3% (inactive)
Cc1ccc(C2CC(c3nc(-c4ccc(Cl)cc4)oc3C)=NN2C(=O)c2ccncc2)cc1 (stereo not given)	97.8% (inactive)
O=C(Nc1ccc(Oc2ccc(NC(=O)Nc3ccc([N+](=O)[O-])cc3)cc2)cc1)Nc1ccc([N+](=O)[O-])cc1	-3.83% (active)
O=S(=O)(NCCNc1nccc(-c2c(-c3ccc(F)c(O)c3)nc3sccn23)n1)c1ccc(O)cc1	31.4% (inactive)
C=C(C)[C@@H]1CC[C@]2(C(=O)N=C=S)CC[C@]3(C)[C@H](CC[C@@H]4[C@@]5(C)CCC(=O)C(C)(C)[C@@H]5CC[C@]43C)[C@@H]12	11.2% (inactive)
COC(=O)CCOc1ccccc1	80% (inactive)
COc1ccc2c(c1)CC[C@H](O)/C2=C/c1cc(OC)c(OC)c(OC)c1	17.6% (inactive)
COc1ccc2cc(-c3ccc(C(=O)NN)c(C)n3)ccc2c1	106% (inactive)
COc1cc(/C=C2\C(=O)N(CCOc3cc(O)c4c(=O)cc(-c5ccccc5)oc4c3)c3ccccc32)cc(OC)c1O	89.6% (inactive)
CCC(c1cccc(O)c1)C(CC)c1cccc(O)c1 (stereo not given)	24.1% (inactive)
COc1cc(C2=NN(C(C)=O)C(c3cc(OC)c(OC)c(OC)c3)C2)ccc1O (stereo not given)	15.9% (inactive)
CCc1c(C)c2ccc(OCC(=O)N=Nc3c(O)[nH]c4ccccc34)c(C)c2oc1=O	18.9% (inactive)
O=C(CN1C(=O)/C(=C/c2ccccc2)SC1=S)N1CCOCC1	82.4% (inactive)
N=C(N)N=Nc1ccc(O)cc1	88% [100 µM] (inactive)
CCN(CCNc1ccc(C)c2sc3ccccc3c(=O)c12)CC(C)(C)O	26% (inactive)
O=C(Nc1c2ccccc2nc2ccccc12)c1ccccc1CN1C(=O)c2ccccc2C1=O	0.8% (active)
Nc1cc(N)nc(SCC(=O)O)n1	108% (inactive)
CCCCCCCCN(CCCCCCCC)C(=N)c1ccnc2ccccc12	-75.5% (active)
COc1ccc(-c2nc3ccc4[nH]ncc4c3c3c2CCCC3)cc1B(O)O	31.5% (inactive)
CNC(=O)c1cc(Oc2ccc3nc(NC(=O)Nc4ccc(Cl)cc4)sc3c2)ccn1	55.1% (inactive)

Structure (SMILES)	growth
Nc1c(C(=O)Nc2cccc3c2OCCO3)sc2nc3c(cc12)C(=O)CCC3	18.7% (inactive)
Cn1cc(-c2nonc2-c2c[nH]c3ccccc23)c2cccnc21	-12.9% (active)
O=C(Nc1cccc(C(F)(F)F)c1)N1CCN(c2cc(-c3cn(-c4ccccc4)nc3-c3cccc(O)c3)ccn2)CC1	32.5% (inactive)
CCN(CC)CCC(CNc1c(C)cnc2cc(Cl)ccc12)c1ccc(Cl)c(Cl)c1 (stereo not given)	18.5% (inactive)
COc1ccc(Nc2nnc(SCc3ccccc3F)s2)cc1	55.9% (inactive)
O=C(Nc1ccccc1O)c1ccc(CNC(=O)c2sccc2Nc2ccnc(C(F)(F)F)c2)cc1	14.8% (inactive)
Clc1ccc2c(NCCCCNc3nc(N4CCOCC4)nc4ccccc34)ccnc2c1	24.9% (inactive)
CCOC(=O)c1cc2c(n1Cc1cccc(OC)c1)-c1oncc1CC2	-2.28% (active)
CC1=C(C(=O)OC(C)C)C(c2ccc3c(c2)OCO3)NC(=S)N1 (stereo not given)	115% (inactive)
CCOCc1cc(C(C)(C)C)ccc1O	94.3% (inactive)
Cc1nc2c3c(-c4ccccc4)c(-c4ccccc4)oc3ncn2n1	93.9% (inactive)
N#CC(Cc1cccc2ccccc12)c1cc2ccccc2[nH]1 (stereo not given)	93.2% (inactive)
CCOC(=O)C(Cc1cc(I)c(O)c(I)c1)NC(=O)c1ccccc1 (stereo not given)	98.9% (inactive)
Cc1cccc(C)c1N=c1oc2ccc(Cl)cc2nc1-c1ccccc1O	94.8% (inactive)
CC(C)C1=NOC(=O)C1=Cc1cn(-c2ccccc2)nc1-c1ccccc1	97.2% (inactive)
Cc1ccc(C2=Nc3c(ccc4c(C)c(C)c(=O)oc34)OC2)cc1	113% (inactive)
CCCCCc1c(C)[nH]c(/C=C2\N=C(c3ccc[nH]3)C=C2Oc2ccc(OC)cc2)c1C	-54.8% [100 µM] (active)
COc1cc(-c2noc(C[C@@H](NC(=O)OCc3ccccc3)C(C)C)n2)cc(OC)c1OC	88.5% (inactive)
Clc1nc(Cl)c2ncn(CCOCCn3cnc4c(Cl)nc(Cl)nc43)c2n1	-72.3% (active)
Cn1c(-c2ccccc2)c(/C=C/C2=[N+](C)c3ccccc3C2(C)C)c2ccccc21	-16.5% (active)
